# Data: the supplement of paper PMC8728848
# The sample as a whole holds a higher share of the strongest signals than the screen did.
# B1: Pbx1 (Cryptococcus neoformans) (protein)
# chain: ATTKCLVSGDQDSINNALALGGEGTTVTLCPGSVHRLNSSIIFTAPSQTLTTLGNPKDRNRAMLVVDGEDLACAIRADCKQCSHAMIRSLVIDGNRPQLLRIPKGDALIEVGNAESQTVRDCKLYEPRGWSALHFREGDERQCRFGHIVDNEIGPCGEEWDDEYDSMDETKPLWGNPRADGISLACKDSIVERNVVYDATDGAIVLFGSAGSTVKNNHVYARTRVILGGINLVDYEPWDGDYTNVKVHHNHLYALGRYFKVGIVIGPASWSDDTESVVHSASVTDNEFSGGYWGYGIVVASAKNFEVLRNKVIWDGEQGVARFSGVPGSRCPKAPENGKPTAFLINRGSAKGIFQDDFVNGEVQHIICLNPDQDPPYKPWRFRDSPEAIAAKQAENPTANSAFDSRIAEALVSYQMSLLNSMDAMTQKVEHLTNPIVDDALPFVHEHERAEADKKARQEASRKEKESGNKDVDMLNVKVEELEKSGRRLKKALDGLKSDFEGLSGRLKKSADENKPIIETIFVTSQNLLLGATSQQN
# Experiments:
# Experiment in all cases: glycan array binding signal (z-score within array); higher = stronger binding
# Settings in all cases: glycan notation: IUPAC condensed, linker removed
# [1] = molecular target: Glc(a1-4)Glc
# How it was run: (§1)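 The binding signal is a Z-score computed within each array. Data were drawn from 3228 arrays in the Consortium for Functional Glycomics database, restricted to those with a known protein sequence. Scores were averaged over arrays of the same protein sequence at different concentrations or buffers, and over linkers, and negative values can be taken as non-binding.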
# [2] = molecular target: Glc(a1-4)Glc(a1-4)Glc(a1-4)Glc
# How it was run: as §1
# [3] = molecular target: GlcA(b1-3)GlcNAc
# How it was run: as §1
# [4] = molecular target: GlcNAc(a1-3)Gal(b1-4)GlcNAc
# How it was run: as §1
# [5] = molecular target: GlcNAc(b1-2)[GlcNAc(b1-6)]Man(a1-6)[GlcNAc(b1-2)Man(a1-3)]Man(b1-4)GlcNAc(b1-4)[Fuc(a1-6)]GlcNAc
# How it was run: as §1
# [6] = molecular target: GlcNAc(b1-2)[GlcNAc(b1-6)]Man(a1-6)[GlcNAc(b1-4)][GlcNAc(b1-2)Man(a1-3)]Man(b1-4)GlcNAc(b1-4)GlcNAc
# How it was run: as §1
# [7] = molecular target: GlcNAc(b1-3)Gal
# How it was run: as §1
# [8] = molecular target: GlcNAc(b1-3)[GlcNAc(b1-6)]GalNAc
# How it was run: as §1
# [9] = molecular target: GlcNAc(b1-4)GlcNAc(b1-4)GlcNAc
# How it was run: as §1
# [10] = molecular target: GlcNAc(b1-4)GlcNAc(b1-4)GlcNAc(b1-4)GlcNAc(b1-4)GlcNAc
# How it was run: as §1
# [11] = molecular target: GlcNAc(b1-6)Gal(b1-4)GlcNAc
# How it was run: as §1
# [12] = molecular target: GlcNAc(b1-6)GalNAc
# How it was run: as §1
# [13] = molecular target: MurNAc(b1-4)GlcNAc
# How it was run: as §1
# [14] = molecular target: Neu5Ac(a2-3)Gal(b1-3)GlcNAc(b1-2)Man(a1-3)[Neu5Ac(a2-3)Gal(b1-3)GlcNAc(b1-2)Man(a1-6)]Man(b1-4)GlcNAc(b1-4)GlcNAc
# How it was run: as §1
# [15] = molecular target: Neu5Ac(a2-3)Gal(b1-3)GlcNAc6S
# How it was run: as §1
# [16] = molecular target: Neu5Ac(a2-3)Gal(b1-3)]Neu5Ac(a2-3)Gal(b1-4)]GlcNAc
# How it was run: as §1
# [17] = molecular target: Neu5Ac(a2-3)Gal(b1-4)[Fuc(a1-3)]GlcNAc(b1-3)Gal(b1-4)GlcNAc
# How it was run: as §1
# [18] = molecular target: Neu5Ac(a2-3)Gal(b1-4)[Fuc(a1-3)]GlcNAc(b1-6)[Gal(b1-3)]GalNAc
# How it was run: as §1
# [19] = molecular target: Neu5Ac(a2-3)Gal(b1-4)[Fuc(a1-3)]GlcNAc(b1-6)[Neu5Ac(a2-3)Gal(b1-3)]GalNAc
# How it was run: as §1
# [20] = molecular target: Neu5Ac(a2-6)Gal(b1-4)GlcNAc(b1-2)[Neu5Ac(a2-6)Gal(b1-4)GlcNAc(b1-4)]Man(a1-3)[GlcNAc(b1-4)][Neu5Ac(a2-6)Gal(b1-4)GlcNAc(b1-2)[Neu5Ac(a2-6)Gal(b1-4)GlcNAc(b1-6)]Man(a1-6)]Man(b1-4)GlcNAc(b1-4)GlcNAc
# How it was run: as §1
# [21] = molecular target: Neu5Ac(a2-6)Gal(b1-4)GlcNAc(b1-2)[Neu5Ac(a2-6)Gal(b1-4)GlcNAc(b1-6)]Man(a1-6)[Neu5Ac(a2-6)Gal(b1-4)GlcNAc(b1-2)Man(a1-3)][GlcNAc(b1-4)]Man(b1-4)GlcNAc(b1-4)GlcNAc
# How it was run: as §1
# [22] = molecular target: Neu5Ac(b2-6)GalNAc
# How it was run: as §1
# [23] = molecular target: Neu5Gc(a2-3)Gal(b1-3)GlcNAc
# How it was run: as §1
# [24] = molecular target: Neu5Gc(a2-8)Neu5Ac(a2-3)Gal(b1-4)GlcNAc
# How it was run: as §1
binder,measurement,setting,value
B1,glycan array binding signal (z-score),[1],0.352
same,glycan array binding signal (z-score),[2],-0.56
same,glycan array binding signal (z-score),[3],0.759
same,glycan array binding signal (z-score),[4],0.052
same,glycan array binding signal (z-score),[5],-0.137
same,glycan array binding signal (z-score),[6],-0.848
same,glycan array binding signal (z-score),[7],-0.639
same,glycan array binding signal (z-score),[8],-0.235
same,glycan array binding signal (z-score),[9],-0.565
same,glycan array binding signal (z-score),[10],-0.631
same,glycan array binding signal (z-score),[11],-0.045
same,glycan array binding signal (z-score),[12],-0.262
same,glycan array binding signal (z-score),[13],5.14
same,glycan array binding signal (z-score),[14],0.345
same,glycan array binding signal (z-score),[15],-0.618
same,glycan array binding signal (z-score),[16],-1.05
same,glycan array binding signal (z-score),[17],0.071
same,glycan array binding signal (z-score),[18],3.7
same,glycan array binding signal (z-score),[19],0.371
same,glycan array binding signal (z-score),[20],2.36
same,glycan array binding signal (z-score),[21],-0.36
same,glycan array binding signal (z-score),[22],-0.769
same,glycan array binding signal (z-score),[23],-0.531
same,glycan array binding signal (z-score),[24],-0.771
